Here are results for three compounds from PubChem BioAssay (NCATS).

A short description of test [1]: MultiTox-Fluor Cytotoxicity Assay - LYMP1-001 - Live Cells (AID 947; active means well fitted curve in the direction sought with a large enough effect; an effect the other way counts as inactive or inconclusive;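 further: 0% = DMSO only and full inhibition = tetraoctylammonium bromide control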).
In test [2] the target is Bile acid receptor (Homo sapiens) (UniProt Q96RI1). The test can be described thus: qHTS assay for small molecule agonists of farnesoid X receptor signaling (AID 588527).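 Further: series mostly up to about 77 µM; 0% = vehicle basal and 100% = reference agonist.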 The following applies: HEK293T FXR-UAS-bla, beta-lactamase ratio, 16 h; activation: stronger effect = higher value. Put shortly: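 Quantitative HTS used FXR-UAS-bla HEK293T cells with 16 h compound incubation at 37 C. EC50 values came from concentration-response curves normalized to chenodeoxycholic acid.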
(qHTS replaces the single test concentration by a dilution series.)

Test [3] in a line: qHTS assay for small molecule agonists of retinoid X receptor alpha signaling (AID 588544).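 On activation: 0% = DMSO basal wells and 100% = reference agonist.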 The following applies: HEK293T RXRa-UAS-bla, beta-lactamase reporter, 18 h; 530 nm emission.
Test [4] concerns the target Glucocorticoid receptor (Homo sapiens) (UniProt P04150). The test can be described thus: qHTS assay for small molecule agonists of glucocorticoid receptor signaling (AID 588532; active means well fitted curve in the direction sought with a large enough effect in the signal ratio, with a control signal flat; the % refers to the signal ratio;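 further: 100% = dexamethasone at 0.1 µM and 0% = DMSO only wells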). Particulars: HeLa MMTV-bla, beta-lactamase ratio, agonist, 18 h; activation: stronger effect = higher value, percent of dexamethasone control, DMSO zero. Put shortly:
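Quantitative HTS using CellSensor MMTV-bla HeLa cells in charcoal/dextran-treated serum; compounds tested up to 92 uM. After 18 h at 37 C, CCF4 dye reported reporter induction.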

Test [5] shares this target. Briefly: qHTS assay for small molecule antagonists of glucocorticoid receptor signaling (AID 588533; active means well fitted inhibition curve with a large enough effect in the signal ratio, with a control signal flat, not every such curve was filed as active; the % refers to the signal ratio;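 further: cells stimulated with 2 nM dexamethasone as agonist; on the % scale 0 is the no-effect control and ±100 the full control effect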). Put shortly: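 Antagonist-mode qHTS: compound titrations added to GRE-bla HeLa cells, then dexamethasone 2 nM final; 18 h, 37 C. CCF4 FRET fluorescence normalized to dexamethasone and DMSO; IC50 from Hill fit.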
Test [6] addresses Peroxisome proliferator-activated receptor delta (Homo sapiens) (UniProt Q03181). Briefly: qHTS assay for small molecule agonists of peroxisome proliferator-activated receptor delta signaling (AID 588534).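 Further: 0% = DMSO basal wells and 100% = positive control agonist at 10 µM.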 Put shortly: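 Reporter cells were plated and held 5 hrs at 37 C before compounds were added. After 18 hrs at 37 C, CCF4 dye was loaded for 2 hrs at RT and fluorescence measured.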

Test [7] in a line: qHTS assay for small molecule antagonists of peroxisome proliferator-activated receptor delta signaling (AID 588535; active means well fitted inhibition curve with a large enough effect in the signal ratio, with a control signal flat, not every such curve was filed as active; the % refers to the signal ratio;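 on max response: cells co-treated with a PPAR-delta agonist as stimulator during compound exposure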). The following applies: HEK293T PPARd-UAS-bla, beta-lactamase FRET ratio, 18 h; 460 nm channel. Summed up:
(§1)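 Cell-based beta-lactamase assay in antagonist mode: 4000 HEK293T PPAR-delta-UAS-bla cells per well, 5 hr preincubation then 18 hr compound incubation at 37 C. IC50 obtained by Hill equation fitting.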

For test [8], the target named is Peroxisome proliferator-activated receptor delta (Homo sapiens) (UniProt Q03181). The description is as above. Summed up:
as §1

Test [9] addresses Peroxisome proliferator-activated receptor gamma (Homo sapiens) (UniProt P37231). The test can be described thus: qHTS assay for small molecule agonists of peroxisome proliferator-activated receptor gamma signaling (AID 588536; active means well fitted curve in the direction sought with a large enough effect in the signal ratio, with a control signal flat, not every such curve was filed as active; the % refers to the signal ratio;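 further: 0% = DMSO basal wells and 100% = rosiglitazone at 2 µM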). Summed up:
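HEK293 UAS-bla reporter line, 1% charcoal/dextran FBS; titration, 16 h, 37 C; CCF4 loading 2 h RT; fluorescence 460/530 nm. Normalized to rosiglitazone 2 uM = 100%, DMSO = 0%.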

Test [10] has the same target. The test can be described thus: qHTS assay for small molecule antagonists of peroxisome proliferator-activated receptor gamma signaling (AID 588537; active means well fitted inhibition curve with a large enough effect in the signal ratio, with a control signal flat, not every such curve was filed as active; the % refers to the signal ratio;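 further: reporter cells co-stimulated with 50 nM rosiglitazone agonist during compound treatment; % of control where 0% means no effect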). Put shortly: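 Inhibitors of agonist-stimulated UAS-bla reporter activity were sought in HEK293 cells; rosiglitazone (50 nM) defined full signal and DMSO baseline. Curves fitted to Hill model gave IC50 and efficacy.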

Test [11] deals with Vitamin D3 receptor (Homo sapiens) (UniProt P11473). The test can be described thus: qHTS assay for small molecule agonists of vitamin D receptor signaling (AID 588543).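 Further: 0% = DMSO basal and 100% = reference agonist control.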 Summed up:
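qHTS in agonist mode: compound titrations stimulate a VDR-driven β-lactamase reporter in HEK293T cells over 16 h at 37 °C. Response normalized to 50 nM 1α,25-dihydroxyvitamin D3 = 100%, DMSO = 0%; Hill fitting gives EC50 and maximal response.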

Test [12] has as its target Retinoic acid receptor RXR-alpha (Homo sapiens) (UniProt P19793). The test can be described thus: qHTS assay for small molecule agonists of retinoid X receptor alpha signaling (AID 588544).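 On activation: 0% = DMSO basal wells and 100% = reference agonist.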
The target in test [13] is Thyroid hormone receptor beta (Homo sapiens) (UniProt P10828). Briefly: qHTS assay for small molecule agonists of thyroid hormone receptor beta signaling (AID 588545). Put shortly:
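In this cell-based screen, titrated compounds act on HEK 293 cells held in medium with 2% charcoal/dextran FBS, NEAA and pyruvate for 18 hrs at 37 C. Responses are expressed relative to T3 (10 nM) as 100% and basal DMSO as 0%.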

Test [14] can be described thus: qHTS assay for small molecule antagonists of retinoid X receptor alpha signaling (AID 588546; active means well fitted inhibition curve with a large enough effect in the signal ratio, with a control signal flat, not every such curve was filed as active; the % refers to the signal ratio;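 further: cells stimulated with 9-cis-retinoic acid as agonist; on the % scale 0 is the no-effect control and ±100 the full control effect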). The following applies: HEK293T RXRa-UAS-bla, beta-lactamase ratio, antagonist mode; measured here: W530 green channel, cytotoxicity proxy. Put shortly: (§2)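 Beta-lactamase reporter inhibition, read as CCF4 fluorescence ratio (ex 405, em 460/530 nm) after 2 h at RT. HEK293T UAS-bla cells, 2500/well, were stimulated with 9-cis-RA at 500 or 100 nM final alongside test compound for 18 h at 37 C.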

In test [15] the target is Retinoic acid receptor RXR-alpha (Homo sapiens) (UniProt P19793). Described as above. Particulars: HEK293T RXRa-UAS-bla, beta-lactamase ratio, antagonist mode. Put shortly: as §2
For test [16], the target named is Thyroid hormone receptor beta (Homo sapiens) (UniProt P10828). The test can be described thus: qHTS assay for small molecule antagonists of thyroid hormone receptor beta signaling (AID 588547; active means well fitted inhibition curve with a large enough effect in the signal ratio, with a control signal flat, not every such curve was filed as active; the % refers to the signal ratio;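 further: cells stimulated with 0.4 nM T3 agonist during compound exposure; series mostly up to about 77 µM; on the % scale 0 is the no-effect control and ±100 the full control effect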). Particulars: TR-UAS-bla HEK293, beta-lactamase ratio, antagonist mode, 18 h. Summed up: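 Inhibition of T3-driven (0.4nM final) beta-lactamase reporter activity was measured over 0.59 nM to 92 uM compound after 18 h at 37 C. The cells were GripTite HEK293 TR-UAS-bla in charcoal/dextran-stripped serum, with CCF4 ratio read-out and IC50 from Hill fits.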

Test [17] can be described thus: qHTS assay for small molecule activators of the p53 signaling pathway (AID 651743; active means well fitted activation curve with a large enough effect in the signal ratio, not every such curve was filed as active; the % refers to the signal ratio; further: series mostly up to about 92 µM; % of control where 0% means no effect). Particulars: HCT-116 p53RE-bla, beta-lactamase FRET ratio, 16 h; activation: stronger effect = higher value. Summed up: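 Screen for p53 pathway agonists uses stably transfected p53RE-bla HCT-116 cells, 4,000 per well, treated 16 h at 37 C with compounds in DMSO.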
Test [18] can be described thus: qHTS assay for small molecule activators of the nuclear factor-kappa B (NF-kB) signaling pathway (AID 651749; active means well fitted activation curve with a large enough effect in the signal ratio; the % refers to the signal ratio; further: series mostly up to about 77 µM; % of control where 0% means no effect). Particulars: NF-kB-bla ME-180 cells, beta-lactamase FRET ratio, 16 h; activation: stronger effect = higher value. Put shortly: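 Stably transfected ME-180 line; NF-kB response element upstream of beta-lactamase. Treatment: compound or DMSO, 16 hr. Detection: fluorescent FRET substrate.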

Test [19] is described as follows: qHTS assay for environmental chemicals that activate the Aryl hydrocarbon Receptor (AhR) signaling pathway (AID 651777; active means well fitted curve in the direction sought with a large enough effect; an effect the other way counts as inactive or inconclusive; further: % of control where 0% means no effect; nearly all actives have a fitted effect of over 15% in size). Particulars: 1A2-DRE human hepatoma cells, luciferase, 24 h; activation: stronger effect = higher value. Put shortly: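 1A2-DRE human hepatoma reporter line; 1,200 cells/well; cmpd or DMSO 24 h, 37 C/5% CO2; One-Glo 30 min RT; luciferase lum.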
In test [20] the target is Peroxisome proliferator-activated receptor alpha (Homo sapiens) (UniProt Q07869). The test can be described thus: qHTS assay for small molecule agonists of the peroxisome proliferator-activated receptor alpha (PPARalpha) signaling pathway (AID 651778; active means well fitted curve in the direction sought with a large enough effect; an effect the other way counts as inactive or inconclusive; further: % of control where 0% means no effect). The following applies: PathHunter PPARalpha complementation, chemiluminescence, 6 h; max response: stronger effect = higher value. Put shortly: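 Chemiluminescence from complemented enzyme reported PPARalpha activation in cells after 6 hr of compound treatment at 37 C. The detection reagent was incubated for 60 min at room temperature, and compounds were scored as agonists.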

Test [21] is described as follows: qHTS assay for small molecule agonists of the antioxidant response element (ARE) signaling pathway measured by Nrf2-dependant transcriptional activity (AID 720636; active means well fitted curve in the direction sought with a large enough effect in the repeat runs; an effect the other way counts as inactive or inconclusive;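 further: HepG2 cells with an ARE-driven luciferase reporter; % of control where 0% means no effect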). Put shortly:
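Cells: ARE-luc HepG2 with Nrf2-responsive luciferase. Medium contained 1% dialyzed FBS. Compound exposure lasted 16 hr at 37 C and 5% CO2, followed by ONE-Glo luciferase detection.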

The nature of test [22]: qHTS assay for small molecule agonists of the antioxidant response element (ARE) signaling pathway measured by Nrf2-dependant transcriptional activity - cell viability counter screen (AID 720653; active means well fitted curve in the direction sought with a large enough effect in the repeat runs; an effect the other way counts as inactive or inconclusive; further: on the % scale 0 is the no-effect control and ±100 the full control effect). The following applies: ARE-bla HepG2 viability, CellTiter-Glo ATP luminescence, 16 h; max response: stronger effect = lower value. Summed up: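 Cytotoxicity counter screen: intracellular ATP quantified by CellTiter-Glo luminescence in the same ARE-bla HepG2 plates, after 16 h compound exposure and a 2 h beta-lactamase substrate step.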

The nature of test [23]: qHTS assay for cell viability of the p53RE-bla HCT-116 cell line (AID 743292; active means well fitted curve in the direction sought with a large enough effect; an effect the other way counts as inactive or inconclusive; further: on the % scale 0 is the no-effect control and ±100 the full control effect; nearly all actives have a fitted effect of over 55% in size). Summed up: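 HCT-116 p53RE-bla cells seeded 4,000/well; 5 h at 37 C; compound (DMSO) added; 16 h at 37 C; CellTiter-Glo added, 30 min RT; luminescence read.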
The target of test [24] is Nuclear receptor subfamily 1 group I member 2 (Rattus norvegicus) (UniProt Q9R1A7). The test can be described thus: qHTS assay for small molecule activators of the rat pregnane X receptor (rPXR) signaling pathway (AID 651751; call rule not given here; further: 0% is about no effect). The following applies: rPXR reporter cells, luciferase (One-Glo), 24 h.
The nature of test [25]: qHTS assay for small molecule activators of the human pregnane X receptor (PXR) signaling pathway (AID 720659; call rule not given here; further: 0% is about no effect).
Test [26] has as its target Vitamin D3 receptor (Homo sapiens) (UniProt P11473). The test can be described thus: qHTS assay for small molecule antagonists of vitamin D receptor signaling (AID 588541). Summed up:
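Antagonist-mode beta-lactamase reporter assay: HEK293T VDR-UAS-bla cells were exposed to titrated compound alongside 1-alpha,25-dihydroxyvitamin D3 at 3 nM final for 16 h. Values were normalized to the 50 nM agonist control and DMSO basal, with IC50 and efficacy from Hill equation fits.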

The nature of test [27]: qHTS assay for cell viability of HEK293 cells (AID 743288; active means well fitted curve in the direction sought with a large enough effect; an effect the other way counts as inactive or inconclusive; further: on the % scale 0 is the no-effect control and ±100 the full control effect; nearly all actives have a fitted effect of over 50% in size). The following applies: ATP luminescence (CellTiter-Glo), 18 h; max response: stronger effect = lower value. Put shortly:
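The Tox21 protocol used parental HEK293 cells treated for 18 h at 37 C with compounds delivered by pintool; ATP-coupled luminescence after 30 min at room temperature gave viability.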

Molecules are shown by their SMILES. “And” between values parts separate entries of the source, which are not always exact repeats. Equal entries are not always repeated. Results filed as inconclusive are left out. The source made the active and inactive calls. Unless noted, the call rests on the fitted dose curve.

Sequence of Vitamin D3 receptor (Homo sapiens) (P11473 whole entry, looked up): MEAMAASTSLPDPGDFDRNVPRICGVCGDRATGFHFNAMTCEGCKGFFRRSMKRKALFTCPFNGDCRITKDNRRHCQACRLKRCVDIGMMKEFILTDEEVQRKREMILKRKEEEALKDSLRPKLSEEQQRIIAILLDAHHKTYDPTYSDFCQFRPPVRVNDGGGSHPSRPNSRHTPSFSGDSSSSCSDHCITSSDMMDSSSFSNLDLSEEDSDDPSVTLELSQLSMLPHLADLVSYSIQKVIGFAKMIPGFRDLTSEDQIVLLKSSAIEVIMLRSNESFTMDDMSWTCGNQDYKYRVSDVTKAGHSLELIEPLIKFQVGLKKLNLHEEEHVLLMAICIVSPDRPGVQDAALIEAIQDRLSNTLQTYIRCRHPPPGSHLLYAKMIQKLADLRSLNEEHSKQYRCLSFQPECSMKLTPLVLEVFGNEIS
Sequence of Retinoic acid receptor RXR-alpha (Homo sapiens) (P19793 whole entry, looked up): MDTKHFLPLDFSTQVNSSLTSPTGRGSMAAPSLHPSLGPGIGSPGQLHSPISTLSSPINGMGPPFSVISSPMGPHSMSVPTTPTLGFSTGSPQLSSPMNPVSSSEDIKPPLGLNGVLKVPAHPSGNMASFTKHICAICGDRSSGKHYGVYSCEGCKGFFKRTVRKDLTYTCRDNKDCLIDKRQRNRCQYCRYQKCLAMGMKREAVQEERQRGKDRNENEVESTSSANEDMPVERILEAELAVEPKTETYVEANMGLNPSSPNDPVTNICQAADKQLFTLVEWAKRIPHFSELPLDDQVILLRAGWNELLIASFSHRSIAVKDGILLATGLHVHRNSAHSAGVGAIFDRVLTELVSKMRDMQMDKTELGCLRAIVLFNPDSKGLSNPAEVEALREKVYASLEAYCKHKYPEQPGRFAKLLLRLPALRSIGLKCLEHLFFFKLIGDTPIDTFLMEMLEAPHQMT
Sequence of Peroxisome proliferator-activated receptor delta (Homo sapiens) (Q03181 whole entry, looked up): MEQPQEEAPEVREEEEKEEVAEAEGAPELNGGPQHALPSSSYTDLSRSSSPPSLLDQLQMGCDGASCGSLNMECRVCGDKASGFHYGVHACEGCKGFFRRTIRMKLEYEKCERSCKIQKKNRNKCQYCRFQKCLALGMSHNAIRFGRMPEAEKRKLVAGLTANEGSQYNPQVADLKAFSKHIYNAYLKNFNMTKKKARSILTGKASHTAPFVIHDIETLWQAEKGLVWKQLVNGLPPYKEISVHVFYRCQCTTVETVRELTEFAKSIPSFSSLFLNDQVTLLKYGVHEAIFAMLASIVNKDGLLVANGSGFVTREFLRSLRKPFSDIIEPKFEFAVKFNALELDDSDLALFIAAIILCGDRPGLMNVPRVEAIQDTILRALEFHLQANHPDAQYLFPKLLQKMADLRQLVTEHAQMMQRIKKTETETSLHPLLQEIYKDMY
Sequence of Glucocorticoid receptor (Homo sapiens) (P04150 whole entry, looked up): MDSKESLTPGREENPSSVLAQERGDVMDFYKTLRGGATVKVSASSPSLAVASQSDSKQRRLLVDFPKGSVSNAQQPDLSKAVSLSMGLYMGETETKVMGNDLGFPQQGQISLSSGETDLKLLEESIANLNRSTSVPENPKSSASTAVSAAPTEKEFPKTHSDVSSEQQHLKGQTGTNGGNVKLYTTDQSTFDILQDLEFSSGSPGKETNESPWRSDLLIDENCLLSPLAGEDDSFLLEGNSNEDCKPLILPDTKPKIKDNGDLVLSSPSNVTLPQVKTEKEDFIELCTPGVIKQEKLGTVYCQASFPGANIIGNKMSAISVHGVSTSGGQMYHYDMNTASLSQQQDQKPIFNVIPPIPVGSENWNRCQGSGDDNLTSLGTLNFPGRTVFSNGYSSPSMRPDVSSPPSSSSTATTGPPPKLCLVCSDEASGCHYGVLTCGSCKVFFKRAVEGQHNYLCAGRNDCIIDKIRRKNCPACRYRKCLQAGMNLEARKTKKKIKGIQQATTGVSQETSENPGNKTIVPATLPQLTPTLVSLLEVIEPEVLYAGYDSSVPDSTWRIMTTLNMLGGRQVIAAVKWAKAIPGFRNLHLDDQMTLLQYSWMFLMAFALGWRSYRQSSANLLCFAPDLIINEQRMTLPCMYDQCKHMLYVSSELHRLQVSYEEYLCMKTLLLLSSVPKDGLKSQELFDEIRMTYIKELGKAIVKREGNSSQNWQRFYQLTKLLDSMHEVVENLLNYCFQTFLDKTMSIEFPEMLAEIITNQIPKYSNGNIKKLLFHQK
Sequence of Bile acid receptor (Homo sapiens) (Q96RI1 whole entry, looked up): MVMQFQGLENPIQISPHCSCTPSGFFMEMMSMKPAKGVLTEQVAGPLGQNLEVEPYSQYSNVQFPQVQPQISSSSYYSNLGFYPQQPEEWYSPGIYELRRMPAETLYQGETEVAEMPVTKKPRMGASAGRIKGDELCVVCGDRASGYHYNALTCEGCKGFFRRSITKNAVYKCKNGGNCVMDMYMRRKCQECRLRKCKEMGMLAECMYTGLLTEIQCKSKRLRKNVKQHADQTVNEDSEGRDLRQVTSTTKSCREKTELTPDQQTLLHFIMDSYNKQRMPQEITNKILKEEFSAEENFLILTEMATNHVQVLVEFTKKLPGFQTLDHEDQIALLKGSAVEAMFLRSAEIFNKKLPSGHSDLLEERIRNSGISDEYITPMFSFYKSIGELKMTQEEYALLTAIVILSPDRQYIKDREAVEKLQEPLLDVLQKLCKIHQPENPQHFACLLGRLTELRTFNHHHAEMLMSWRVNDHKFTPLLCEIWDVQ
Sequence of Peroxisome proliferator-activated receptor gamma (Homo sapiens) (P37231 whole entry, looked up): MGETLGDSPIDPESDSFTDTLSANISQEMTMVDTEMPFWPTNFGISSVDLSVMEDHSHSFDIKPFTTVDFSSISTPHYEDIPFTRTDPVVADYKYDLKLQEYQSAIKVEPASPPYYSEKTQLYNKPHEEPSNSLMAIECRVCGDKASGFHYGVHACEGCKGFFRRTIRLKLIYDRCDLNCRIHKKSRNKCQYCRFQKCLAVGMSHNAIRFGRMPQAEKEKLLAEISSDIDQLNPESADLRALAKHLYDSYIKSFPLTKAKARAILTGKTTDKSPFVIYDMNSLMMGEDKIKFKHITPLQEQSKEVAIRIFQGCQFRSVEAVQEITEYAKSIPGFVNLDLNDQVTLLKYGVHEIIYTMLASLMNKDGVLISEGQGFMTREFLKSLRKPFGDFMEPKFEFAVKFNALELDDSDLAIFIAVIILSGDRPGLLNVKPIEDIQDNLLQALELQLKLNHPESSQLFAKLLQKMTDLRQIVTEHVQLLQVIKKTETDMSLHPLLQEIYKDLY
Sequence of Thyroid hormone receptor beta (Homo sapiens) (P10828 whole entry, looked up): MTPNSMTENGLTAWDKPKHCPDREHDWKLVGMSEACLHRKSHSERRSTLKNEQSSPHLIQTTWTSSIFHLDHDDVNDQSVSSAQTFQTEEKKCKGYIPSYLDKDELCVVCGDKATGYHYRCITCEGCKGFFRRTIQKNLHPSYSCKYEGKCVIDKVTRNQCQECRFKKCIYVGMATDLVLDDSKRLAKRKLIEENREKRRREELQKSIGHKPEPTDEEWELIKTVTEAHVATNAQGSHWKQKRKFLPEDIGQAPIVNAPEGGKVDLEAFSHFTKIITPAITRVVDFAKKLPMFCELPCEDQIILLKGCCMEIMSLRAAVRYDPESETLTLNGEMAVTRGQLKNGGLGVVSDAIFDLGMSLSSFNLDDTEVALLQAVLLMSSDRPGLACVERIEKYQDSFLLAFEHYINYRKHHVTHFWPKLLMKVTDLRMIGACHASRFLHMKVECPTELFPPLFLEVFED
Sequence of Nuclear receptor subfamily 1 group I member 2 (Rattus norvegicus) (Q9R1A7 whole entry, looked up): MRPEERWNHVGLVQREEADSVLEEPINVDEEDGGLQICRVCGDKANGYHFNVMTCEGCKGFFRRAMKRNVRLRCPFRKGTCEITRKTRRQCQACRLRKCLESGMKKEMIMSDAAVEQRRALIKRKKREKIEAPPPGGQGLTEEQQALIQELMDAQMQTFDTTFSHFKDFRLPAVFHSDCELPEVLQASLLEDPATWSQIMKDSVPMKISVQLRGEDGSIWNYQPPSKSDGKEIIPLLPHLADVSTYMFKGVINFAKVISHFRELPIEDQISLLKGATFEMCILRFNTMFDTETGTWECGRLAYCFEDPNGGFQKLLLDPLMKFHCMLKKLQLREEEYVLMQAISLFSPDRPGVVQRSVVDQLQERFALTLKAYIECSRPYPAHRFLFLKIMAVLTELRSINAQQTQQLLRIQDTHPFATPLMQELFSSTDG
Sequence of Peroxisome proliferator-activated receptor alpha (Homo sapiens) (Q07869 whole entry, looked up): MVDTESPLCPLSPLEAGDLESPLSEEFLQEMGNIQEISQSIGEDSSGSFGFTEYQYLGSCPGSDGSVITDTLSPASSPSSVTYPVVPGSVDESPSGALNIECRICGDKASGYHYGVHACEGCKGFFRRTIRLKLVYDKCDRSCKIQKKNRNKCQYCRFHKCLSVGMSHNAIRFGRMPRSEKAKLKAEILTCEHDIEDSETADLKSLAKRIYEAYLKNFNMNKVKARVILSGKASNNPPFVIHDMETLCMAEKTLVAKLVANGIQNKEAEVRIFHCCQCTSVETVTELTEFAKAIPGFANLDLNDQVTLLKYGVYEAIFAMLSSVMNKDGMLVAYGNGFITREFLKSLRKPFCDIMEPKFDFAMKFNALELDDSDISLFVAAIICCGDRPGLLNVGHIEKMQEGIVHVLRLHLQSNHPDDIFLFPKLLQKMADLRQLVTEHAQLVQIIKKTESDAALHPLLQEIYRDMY

On to `CN(C)C=O`, for which the Potency entry in test [1] is “inactive”. Further, the activation in test [2] is -2.96% (inactive) and -2.36% (inactive) and -5.04% (inactive). Further, the max response in [3] is 2.34% and -5.07% and -17.6%.

`O=C(O)COc1ccc(Cl)cc1`: the activation was -1.72% (inactive) in test [4], -0.56% (inactive) in [17], -0.213% (inactive) in test [18] and 1.68% (inactive) in test [19]. For the same compound, the Potency result in test [5], in test [8], in test [9], in [10], in [12] and in test [13] was “inactive” in each case. Further, the Potency entry in [21] and in test [23] was “inactive” in each case. Also, the compound was classed as inactive in test [6], in test [11] and in test [25]. Further, the max response was 9.9% in test [7]; 0.278% in test [14]; -13.3% (inactive) in test [15]; -2.55% (inactive) in test [20]; 1.53% (inactive) in test [22]; -5.77% (inactive) in test [24]. The activity change % (negative = inhibition) in [16] was -4.24% (inactive).

For the compound `Cc1cc(C)nc(Nc2ccccc2)n1`, the activation in test [4] was -19% (inactive); in test [17], -0.291% (inactive); in [18], -2.63% (inactive); in test [19], 7.09% (inactive). In addition, the Potency result in [5], in test [8], in test [9], in test [10], in [26] and in [12] was “inactive” each time. The Potency entry in test [13] and in [23] was “inactive” in each case. In addition, the outcome in test [6], in [11] and in test [25] was inactive. Also, the max response was -19.7% in test [7]; -7.16% in test [14]; -45.9% (inactive) in [15]; 5.23% (inactive) in test [20]; -4.46% (inactive) in test [22]; -15.1% (inactive) in test [27]. The max response in [24] is 11.4% (inactive). The activity change % (negative = inhibition) in [16] was -4.91% (inactive).
